Bioassay records (PubChem BioAssay)
TDP1 cell noCPT – qHTS for Inhibitors of human tyrosyl-DNA phosphodiesterase 1 (TDP1): qHTS in cells in absence of CPT; DT40 Tdp1-/- hTDP1 cells, no CPT, ATP luminescence, 48 h; Potency, µM (highest dose often 46.2 µM), inactives show at the highest dose activity change, negative = growth inhibition, usual class: inhibitors; 420,000 tested, 15% active; AID 686978, 2013; note: nearly all actives have a fitted effect of over 55% in size
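Chicken DT40 Tdp1-/- cells complemented with human TDP1, screened without camptothecin (DMSO vehicle only), 400 cells/well. Compounds pin-transferred, cells incubated at 37 °C for at least 48 hr. Growth read as ATP-dependent luminescence (CellTiter-Glo, 30 min at RT).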
DT40 TDP1 CPT – growth inhibition of DT40 Tdp1-/-;hTDP1 cells with camptothecin (screen for TDP1 inhibitors). AID 686979. chicken DT40 Tdp1-/-;hTDP1 cells + 20 nM CPT, ATP luminescence, 48 h. Potency, µM (doses to about 46.2 µM), inactives show at the highest dose activity change, negative = growth inhibition, most hits filed as inhibitors. 420,000 tested, 12% active; note: nearly all actives have a fitted effect of over 55% in size
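Cell growth measured by CellTiter-Glo luminescence after a minimum 48 h, 37 C compound exposure with 20 nM CPT in Tdp1-knockout DT40 cells stably expressing hTDP1, seeded 400/well; qHTS titration format.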
Gal4-VP16 FLuc – inhibits Gal4-VP16 luciferase reporter, ROR gamma counter-screen | Drosophila S2 Gal4-VP16 UAS-luciferase, luminescence, 20 h | Potency, µM (series often up to 53.6 µM), without a hit: top-dose activity, negative = inhibition, usual class: inhibitors | 310,000 tested, 3.5% active | AID 2546;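 note: Gal4-VP16 expression switched on by copper sulfate through the metallothionein promoter; nearly all actives have a fitted effect of over 50% in size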
RORg inh – inhibitors of mouse ROR gamma transcriptional activity | P51450 | Drosophila S2 Gal4-RORgamma UAS-luciferase reporter, 20 h | Potency, µM (series often up to 53.6 µM), without a hit: top-dose activity change, negative = inhibition, most hits filed as inhibitors | 310,000 tested, 5.4% active; note: nearly all actives have a fitted effect of over 60% in size
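A Gal4/UAS one-hybrid system in insect cells: metallothionein-promoter Gal4–ROR gamma fusion plus Photinus luciferase reporter. Copper sulfate 700 uM final, 20 hr ambient incubation, luminescent detection after 10 min with reagent.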
ALOX12 inh – blocks human arachidonate 12S-lipoxygenase. P18054. Potency, µM (highest dose often 108 µM), without a hit: at the highest dose activity change, negative = inhibition, usual class: inhibitors. purified 12hLO, xylenol orange hydroperoxide absorbance. 580,000 tested, 1.1% active
Target sequence (P18054 whole entry, looked up): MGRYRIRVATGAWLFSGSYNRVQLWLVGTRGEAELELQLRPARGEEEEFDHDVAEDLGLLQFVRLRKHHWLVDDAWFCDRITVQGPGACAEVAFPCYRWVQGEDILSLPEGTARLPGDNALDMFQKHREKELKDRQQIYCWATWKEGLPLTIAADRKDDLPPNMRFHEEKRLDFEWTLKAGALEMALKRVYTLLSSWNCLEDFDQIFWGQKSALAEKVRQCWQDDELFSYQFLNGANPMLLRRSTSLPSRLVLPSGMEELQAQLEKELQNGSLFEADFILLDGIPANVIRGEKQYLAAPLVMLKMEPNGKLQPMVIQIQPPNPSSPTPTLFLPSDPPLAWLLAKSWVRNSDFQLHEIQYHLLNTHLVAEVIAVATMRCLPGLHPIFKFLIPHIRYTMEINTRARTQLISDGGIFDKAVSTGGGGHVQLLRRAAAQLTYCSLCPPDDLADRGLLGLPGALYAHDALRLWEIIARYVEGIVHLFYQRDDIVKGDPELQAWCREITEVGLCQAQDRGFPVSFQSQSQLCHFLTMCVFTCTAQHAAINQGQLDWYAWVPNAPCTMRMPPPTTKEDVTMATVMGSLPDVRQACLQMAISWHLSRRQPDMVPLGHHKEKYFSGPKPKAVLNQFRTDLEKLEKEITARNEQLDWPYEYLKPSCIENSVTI
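Purified human 12hLO at 150 nM in 25 mM Hepes, 0.01% Triton X-100, pH 7.0, preincubated 15 min at room temperature with compound. Reaction started with 40 uM arachidonic acid, 30 min at room temperature. Hydroperoxide measured by Fe-xylenol orange, 573/405 nm absorbance ratio.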
ELG1 repair inh – inhibitors of ELG1-dependent DNA repair in HEK293T cells; AID 504467; 330,000 tested, 2.3% active; HEK293T ELG1-luciferase reporter, luminescence, 16 h; DNA damage induced by 5-fluorouridine; Potency, µM (doses to about 46.1 µM), for the others: at the highest dose activity change, negative = inhibition, most hits filed as inhibitors; note: nearly all actives have a fitted effect of over 55% in size
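Cells (2,000 per well) received 5-fluorouridine plus test compound or DMSO and were incubated 16 hr at 37 °C, 5% CO2. Luciferase activity was read by luminescence 30 min after ONE-Glo addition; signal suppression marked inhibition of damage-induced ELG1 function.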
* hit, by the source's call; ? = inconclusive; · = no result given; [ ] = another dose, or the depositor's remark. In the library only some 15% were active in any assay of this set; here they are far more common. Calls come from the whole dose curve; as a rule, active = well fitted curve in the direction sought with a large enough effect; inconclusive = small, poorly fitted or top-dose-only effect, or another doubt; inactive = no such curve, though single readings can be large; an effect the other way counts as inactive or inconclusive. % is set by controls: 0 for no effect and ±100 for the full control effect; potency is the fitted concentration of half-maximal effect.

SMILES	TDP1 cell noCPT	DT40 TDP1 CPT	Gal4-VP16 FLuc	RORg inh	ALOX12 inh	ELG1 repair inh
COC(=O)CCC/C=C1/SCC(NC(=O)c2ccccc2)C1=O (stereo not drawn)	16.4µM*	25.9µM*	3.7%	2.4%	-23.5%	20.0%
O=C1CCCN1CCCNC(=S)Nc1ccc(Nc2ccccc2)cc1	-7.5%	-3.8%	?	11.7%	-7.3%	14.6µM*
COc1ccc(C2CC23N=C(c2ccccc2)OC3=O)cc1 (stereo not drawn)	?	18.4µM*	5.0%	22.0%	0.1%	7.8%
CC(C)Oc1ccc(CNC(=O)c2noc(-c3ccccc3F)n2)cc1	·	·	·	·	21.3%	·
CCN(CC)C(=O)N1CCCCCCNC(=O)[C@@H]2C[C@@H](c3nc(-c4cccnc4)no3)C[C@@H]21	·	·	·	·	60.0%	·
CCOc1ccccc1N(CC)C(=O)Cn1nc(Cc2ccncc2)c2ccccc2c1=O	·	·	·	·	-2.4%	·
Cc1cc2c(cc(C(=O)OC(C(=O)NCc3ccco3)C(C)C)n2C)o1 (stereo not drawn)	18.4µM*	25.9µM*	1.7%	0.0%[10 µM]	?	23.1µM*
COc1cc(SC)ccc1C(=O)Nc1ccc(S(=O)(=O)Nc2nccc(C)n2)cc1	?	23.1µM*	·	·	5.1%	·
CC(=O)N1N=C(c2cccc(O)c2)CC1c1cccs1 (stereo not drawn)	?	14.6µM*	3.7%	24.3%	-0.2%	-23.0%
CN(CC1CC1)C1CCOc2ccccc21 (stereo not drawn)	·	·	·	·	18.8%[176 µM]	·
Cc1ccc(-n2c(C3CCN(C(=O)c4cc(F)ccc4Cl)CC3)n[nH]c2=O)cc1	·	·	·	·	-1.2%	·
COc1ccc(NC(=S)NC(=O)c2cncc(Br)c2)c(OC)c1	-6.5%	-2.2%	?	2.51µM*	1.9%	24.3%
CCCN(CCC)S(=O)(=O)c1ccc(C(=O)Nc2nnc(-c3cc(OC)cc(OC)c3)o2)cc1	4.61µM*	5.8µM*	0.282µM*	0.159µM*	·	1.46µM*
COc1ccc(NC(=O)C2(C)CCN2C(=O)c2ccc(C(C)(C)C)cc2)cc1OC (stereo not drawn)	10.3µM*	13µM*	·	·	-2.3%	·
Cn1c(=O)c2cc(NC(=O)NCCc3ccccc3)ccc2n1Cc1ccccc1	?	-29.9%	·	·	-14.0%	·
COc1ccc(C2Cn3nnc(C(=O)N4CCN(C(=O)c5ccccc5C)CC4)c3CO2)cc1 (stereo not drawn)	·	·	·	·	16.2%	·
CCCCOc1ccccc1C1CC(=O)Nc2cc(C)c(C)cc21 (stereo not drawn)	18.4µM*	14.6µM*	·	·	4.5%	·
Cn1nc(C(=O)N2CCOCC2)cc1C(=O)Nc1cccc(F)c1	·	·	·	·	2.2%	·
COc1cc(=O)n(C)c2ccccc12	-1.6%	4.6%	0.0%	12.6µM*	2.3%[57.4 µM]	·
O=C(O)c1cc(-c2ccc3c(c2)OCO3)nc2ccc(Br)cc12	-2.1%	-19.7%	-15.1%	-17.2%	?	0.0%
CC(=O)Nc1cc(-c2cccc(C)c2)cn2c(-c3ccc(S(C)(=O)=O)cc3)cnc12	11.6µM*	14.6µM*	·	·	-14.5%	·
COc1ccc(-c2noc(CCC(=O)NCCCN3CCN(c4ccccc4F)CC3)n2)cc1	16.4µM*	23.1µM*	3.1%[10 µM]	?	-2.3%	?
CCCCc1ccc(NC(=O)COc2ncnc3ccccc23)cc1	·	·	·	·	-12.4%	·
Cc1ccccc1Cn1cc(NC(=O)c2cc3nc(-c4ccco4)cc(C(F)(F)F)n3n2)cn1	?	?	4.6%	13.8%	28.7%	6.51µM*
O=C(Nc1ncc(-c2cccc(F)c2)c2c1OCC2)c1ccc(F)c(Cl)c1	·	·	·	·	22.2%[176 µM]	·
SMILES	TDP1 cell noCPT	DT40 TDP1 CPT	Gal4-VP16 FLuc	RORg inh	ALOX12 inh	ELG1 repair inh
Cc1cc2nccc(-c3ccncc3)n2n1	-17.9%	?	-1.7%	-9.0%	1.5%	13µM*
O=c1cc(-c2ccc(O)c(O)c2)oc2ccccc12	?	?	1.0%	3.16µM*	?	·
CCNc1ccc(C(=O)OCC)cc1NC(=O)c1cccc(S(=O)(=O)N(C)c2ccccc2)c1	4.61µM*	16.4µM*	2.6%	-1.5%	-2.7%	7.31µM*
COc1ccccc1C1CN(Cc2cccc(O)c2)Cc2ccccc2O1 (stereo not drawn)	16.4µM*	-3.2%[9.04 µM]	·	·	?	·
Cc1cccc(NC(=O)CCS(=O)(=O)c2cccc3nsnc23)c1C	?	-22.7%	-9.8%	-13.7%	0.0%	22.9%
O=C(c1ccc(C(F)(F)F)s1)N1CCc2c(nc(-c3ccccc3)[nH]c2=O)C1	·	·	·	·	-9.0%	·
O=C(N[C@H]1CCCNC1=O)C1=C[C@@H](NC(=O)c2cccnc2)[C@@H](O)[C@H](O)C1	·	·	·	·	9.0%[176 µM]	·
O=C(CSc1nc2ccccc2c2nc3ccccc3n12)NCc1ccco1	23.1µM*	25.9µM*	2.3%[0.365 µM]	?	?	3.4%
CC(C)C[C@H]1CNC(=S)N1C[C@H]1CCCN1C[C@H](Cc1ccccc1)N1C[C@H](Cc2ccc(O)cc2)N(CC2CCCCCC2)C1=S	13µM*	14.6µM*	·	·	39.8µM*	·
Cc1cccc(NC(=O)NCCCCc2ccccc2)c1	-12.5%	-20.7%	0.9%	22.2%	-2.7%	?
COc1ccccc1CN1C[C@@H]2C[C@@H](c3ccc(C)cc3)N3CCC[C@@]23C1=O	?	-22.7%	-10.2%	8.0%	-2.2%	2.5%
CC(C)c1noc(-c2cn(C3CCN(C(=O)c4cccc5[nH]ccc45)CC3)nn2)n1	·	·	·	·	18.7%	·
O=C(CCCc1ccccc1)NCCS(=O)(=O)N1CCN(c2ccccc2F)CC1	18.4µM*	?	·	·	6.5%	?
COc1ccc(OCC(=O)O/N=C(\N)Cc2ccc(Cl)cc2)cc1	-4.8%	-15.4%	0.4%	0.1%	-2.6%	-2.3%
O=C(NC1CCN(C(=O)NCc2ccccc2)CC1)c1ccc(F)cc1	-11.6%	-1.6%	2.5%	-20.6%	11.2%	7.5%
CCN(c1ccccc1)c1nnc(NC(=O)Nc2ccc(OC)c(OC)c2)s1	·	·	·	·	75.9%	·
CCOC(=O)C1CCCN(Cc2cn3c(-c4ccc(Br)cc4)nnc3s2)C1 (stereo not drawn)	6.51µM*	5.17µM*	·	·	-13.8%	·
CN(C)S(=O)(=O)c1cccc(NC(=O)CSc2nnnn2-c2ccccc2)c1	23.1µM*	14.6µM*	7.1%	16.1%	-11.8%	?
CCc1nnc(N/N=C/c2cc(C)c(C)cc2C)n1N	?	-106.5%	?	15.8µM*	9.2%	1.6%
